The structures appear in SMILES notation. Out of some 13,000 compounds screened, about 3,200 (25%) showed an effect of 50% or more. This is one part of the list.

Data on 48 compounds can be found in PMC4552634, “A New Set of Chemical Starting Points with Plasmodium falciparum Transmission-Blocking Potential for Antimalarial Drug Discovery” (PLoS ONE, 2015).

For the test, the system named is P. falciparum stage V gametocytes. Set-up: BacTiter-Glo ATP luminescence viability of purified stage V gametocytes in 384-well plates, per cent inhibition versus DMSO. As to conditions: 48 h, 5 µM; inhibitor.
As to `O=C(Nc1ccc(Cl)cc1)c1ccc(CN2CCCN(Cc3cccc(O)c3)CC2)cc1` [TCMDC-136406], the % Inhibition (in general, the relative decrease from the control value, in per cent) is on record as -22.52%.
Consider `COCCN1CCN(Cc2ccc(-c3cccc(-c4nc5ccccc5[nH]4)c3)cc2)CC1` [TCMDC-132559], for which the “% Inhibition” value came out at 86.66%.
As for `CC(C)(C)c1ccc(NC(=O)c2cccc(CN3CCCN(CC4CCCCC4)CC3)c2)cc1` [TCMDC-135980], the figure is -75.44%; as for `NCc1cccc(-c2ccccc2CNC2CCN(Cc3ccccc3)CC2)c1` [TCMDC-140467], 102.5%; as for `O=C(NCc1ccccc1F)c1ccc(N2CCC(NCc3cccc(-n4cccn4)c3)CC2)cc1` [TCMDC-124670], 2.936%.
As for `O=C(O)C(F)(F)F.c1cc(CN2CCN(c3ccncc3)CC2)cc(-c2ccc(-c3nc4ccccc4[nH]3)s2)c1` [TCMDC-132909], the figure is 11.83%.
With `O=c1cc(NCCCNCc2[nH]c3cc(Cl)ccc3c2Cl)[nH]c2ccccc12` [TCMDC-139966] the figure was -23.52%.
On to `O=C(NCc1cccc(F)c1)Nc1cccc(-c2ccc(-c3nc4ccc(C(F)(F)F)cc4[nH]3)cc2)c1` [TCMDC-133288], for which the “% Inhibition” value is given as -40.45%.
As for `CCN(CC)CCN(Cc1ccc(-c2ccc(C(F)(F)F)cc2)cc1)C(=O)Cn1c(SCc2ccc(F)cc2)cc(=O)c2ccccc21` [TCMDC-140791], the figure is 99.53%; as for `CC(Nc1ncc(-c2ccsc2)c(-c2nccs2)n1)c1ccc2c(c1)OCCO2` (stereo not drawn) [TCMDC-125367], -15.14%.
As to `N#Cc1c(N)nc(SCC(=O)Nc2cc(C(F)(F)F)ccc2Cl)c(C#N)c1-c1cccs1` [TCMDC-123750], the “% Inhibition” value was found to be -5.622%.
With `CC(C)CCN1CCCN(Cc2ccc(C(=O)Nc3ccc(C(C)(C)C)cc3)cc2)CC1` [TCMDC-136444] the figure was 35.23%; with `Cc1cc(N2CCC(NS(=O)(=O)c3ccccc3)CC2)nc(Nc2cccc(C#N)c2)n1` [TCMDC-134213], 22.13%.
As for `Cc1ccc(C)c(Cn2c(N3CCC(C(=O)NCc4cccs4)CC3)nc3ccccc32)c1` [TCMDC-124399], the figure is -1.754%; as for `C=CCOC(=O)N1CCC(CNCc2ccc(-c3cccc(-c4nc5cc(F)ccc5[nH]4)c3)cc2)C1.O=C(O)C(F)(F)F` (stereo not drawn) [TCMDC-133044], 2.158%; as for `CCCCn1c(-c2ccco2)nc2c(c(=O)c3ccccc3n2C)c1=O` [TCMDC-124920], 70.03%.
As to `Cc1nc(-c2nc(NCCc3c(C)noc3C)ncc2-c2ccsc2)sc1C` [TCMDC-125357], the “% Inhibition” value came to 20.64%.
As for `COc1ccc2nccc([C@@H](O)CN3CCC(NC(=O)/C=C/c4ccc(F)c5ccccc45)CC3)c2c1` [TCMDC-141105], the figure is -9.775%; as for `CCN1CCCC1CN(Cc1ccc(-c2ccc(C(F)(F)F)cc2)cc1)C(=O)Cn1c(CCc2cccc(F)c2F)nc(=O)c2ccccc21` (stereo not drawn) [TCMDC-141061], 68.75%.
`CC(C)CCNCc1ccc(OCc2cccc(COc3ccc(CNCCC(C)C)cc3I)c2)c(I)c1` [TCMDC-137274]: the “% Inhibition” value was 110.6%.
As for `CCc1cn(C)c2c(N3CCCC3=O)cc(C(=O)N[C@@H](Cc3ccccc3)[C@H](O)CNC(C)(C)CCCC(C)C)cc12` [TCMDC-135199], the “% Inhibition” value stood at 78.23%.
`CCCNC[C@@H](O)[C@H](Cc1ccccc1)NC(=O)c1cc2c3c(c1)c(CC)cn3CCS(=O)(=O)N2C` [TCMDC-135863]: the “% Inhibition” value is recorded as 78.77%.
As for `O=C(/C=C/c1ccc(C(F)(F)F)cc1)NCCCCCN1CCC(c2c[nH]c3ccccc23)CC1` [TCMDC-139209], the “% Inhibition” value is reported as 23.24%.
Consider `COc1ccc2nc(C)cc(N/N=C/C=C/c3ccccc3)c2c1` [TCMDC-142095], for which the “% Inhibition” value is recorded as 88.89%.
With `CC(C)(C)c1nn(-c2ccc(Cl)cc2)c2[nH]c(=O)c(CNCc3ccc4c(c3)OCO4)cc12` [TCMDC-136662] the figure was 74.56%.
With `CCN1CCN(c2cc(C)c3cc(NC(=O)C=Cc4cccc(OC)c4OC)ccc3n2)CC1` [TCMDC-123803] the figure was -23.17%; with `Cc1cc2cc(/C=C/C(=O)NC3CCC(CCN4CCc5ccc(C#N)cc5CC4)CC3)ccc2[nH]1` (stereo not drawn) [TCMDC-139673], -19.51%; with `CC(=O)Nc1ccc(C(=O)Nc2cccc(-c3ccc(-c4nc5ccc(F)cc5[nH]4)cc3)c2)cn1` [TCMDC-136826], -35.51%.
As for `CN1CCN(c2cc3c(cc2Cl)CCN3C(=O)Cc2ccc(Cl)c(NC(=O)Nc3cccc([N+](=O)[O-])c3)c2)CC1` [TCMDC-139473], the figure is -0.749%; as for `CN1CCN(c2ccnc3ccc(NC(=O)Nc4cccc5ccccc45)cc23)CC1` [TCMDC-139346], 6.615%; as for `COc1ccc(OC)c(NC(=O)c2c(-c3c(F)cccc3Cl)noc2C)c1` [TCMDC-123664], 2.719%.
For the compound `COc1ccc2ncc(F)c(CCN3CC(O)C(CNCc4ccc5c(n4)NC(=O)CS5)C3)c2c1` (stereo not drawn) [TCMDC-136187], the “% Inhibition” value turned out to be 16.49%.
As for `CC(C)(C)c1ccc(Cn2c(=N)n(CC(=O)c3ccc(-c4ccccc4)cc3)c3ccccc32)cc1` [TCMDC-124030], the figure is 98.24%.
In the case of `COc1ccc(-c2ccc(NC(=O)c3ccc(C#N)cc3)cc2)cc1CN1CCCN(C)CC1` [TCMDC-132517], the “% Inhibition” value is given as 41.17%.
With `Nc1nc(N)c(-c2ccccc2)c(=O)[nH]1` [TCMDC-137349] the figure was 4.514%.
`Cn1cc(C(=O)Nc2cccc(-c3cccc(-c4nc5ccccc5[nH]4)c3)c2)n(C)c1=O` [TCMDC-137135]: the “% Inhibition” value came to -5.62%.
As for `CC(C)CNCc1ccc(-c2ccc(CN(C(=O)Nc3ccccc3)C3CCN(Cc4ccccc4)CC3)cc2)cc1` [TCMDC-140598], the figure is 108.5%; as for `CC(=O)C1(c2ccccc2)CCN(CCC2(c3ccc(Cl)c(Cl)c3)CN(C(=O)c3cccc(Cl)c3)CCO2)CC1` (stereo not drawn) [TCMDC-135347], -30.91%; as for `C=C[C@H]1CN2CC[C@H]1C[C@@H]2[C@@H](O)c1ccnc2ccccc12` [TCMDC-123933], 7.627%.
With `O=C(CCc1c[nH]cn1)Nc1cccc(-c2ccc(-c3nc4cc(F)ccc4[nH]3)s2)c1` [TCMDC-132160] the figure was 19.34%; with `Cc1ccc(Nc2nc(C)cc(N3CCN(c4ccccc4)CC3)n2)cc1` [TCMDC-125308], -56.11%; with `CCC(CC)CN1C(=O)C(C)(c2ccccc2)N=C1N` (stereo not drawn) [TCMDC-137051], 1.821%.
Regarding `CCCN(CCC)CCCN(CCCN(CCC)CCC)c1cc(C)nc(Nc2ccc3cc(Br)ccc3c2)n1` [TCMDC-138006], the “% Inhibition” value was 102.3%.
On to `Cc1cc(N2CCC(NS(=O)(=O)c3ccc(F)cc3)CC2)nc(Nc2cccc(C#N)c2)n1` [TCMDC-134214], for which the “% Inhibition” value is listed as 18.32%.
With `O=C(NCC(CCN1CCC(c2c[nH]c3ccccc23)CC1)c1ccccc1)Nc1ccc(Cl)c(Cl)c1` (stereo not drawn) [TCMDC-139626] the figure was 1.901%; with `Cc1ccc(S(=O)(=O)Nc2ccc(Nc3nccc(Nc4cccc5[nH]ncc45)n3)cc2)cc1` [TCMDC-136297], -19.92%; with `CC(C)(C)C1CCC(CC2=C(C(=O)O)c3ccccc3C2=O)CC1` (stereo not drawn) [TCMDC-137496], 8.625%.
Regarding `COc1ccc(C2CCN(C#N)C2)cc1OC1CCCC1` (stereo not drawn) [TCMDC-131880], the “% Inhibition” value was 32.2%.
